These results are taken from PubChem BioAssay (Tox21).

Records with an inconclusive call do not appear. The source made the active and inactive calls. Calls come from the whole dose curve; as a rule, active = well fitted cell-killing curve with a large enough effect in the repeat runs; inconclusive = weak or mixed curves; inactive = flat fitted curve, though single readings scatter.
% is set by controls: 0 for no effect and ±100 for the full control effect.

A short description of this assay: qHTS RealTime-Glo MT Cell Viability Assay in HepG2 cells - 24 hour (AID 1224867). Note: nearly all actives have a fitted effect of over 50% in size. The settings on record: RealTime-Glo luminescence; series mostly up to 76.8 µM. From the text: U.S. Tox21 Program National Center for Advancing Translational Sciences [NCATS] NIH Chemical Genomics Center [NCGC] U.S. Environmental Protection Agency [EPA] National Institutes of Environmental Health Sciences [NIEHS] National Toxicology Program [NTP] U.S. Food and Drug Administration [FDA] Tox21 Assay Overview: Measure of cell viability is critical in the cell-base assay. Analysis of cell viability is necessary for the characterization of cell responses to cytotoxic drugs and environmental stress. A RealTime-Glo MT Cell Viability Assay to monitor cell viability in real time of continues cell culture during 40 hours of compound treatment was used to screen Tox21 10K library compounds in HepG2 cells. The RealTime-Glo MT Cell Viability Assay is a nonlytic, homogeneous, bioluminescent method to measure cell viability in real time using a simple, plate-based method. The assay involves adding NanoLuc luciferase and a cell-permeant prosubstrate to cells in culture. Viable cells reduce the proprietary prosubstrate to generate a substrate for NanoLuc luciferase. This substrate diffuses from cells into the surrounding culture medium, where it is rapidly used by the NanoLuc Enzyme to produce a luminescent signal. The signal correlates with the number of viable cells, making the assay well suited for cytotoxicity studies.
Tox21 Assay Protocol Summary: The mixture of HepG2 cell suspension and reagents were dispensed at 600cells/6 ul/well in 1536-well tissue culture treated black solid bottom plates using a Multidrop dispenser. After the assay plates were incubated at a 37 C/5% CO2 incubator for 5 hours, 23 nL of compounds dissolved in DMSO, positive and negative controls was transferred to the assay plate by a pintool work station. The plates were incubated at 37 C for 40 hours. The luminescence intensity were measured at 0h, 8h, 16h, 24h, 32h and 40h time points using ViewLux plate reader during compound treatment.
In general terms: Quantitative high-throughput screening tests each substance at several concentrations.
For `C1CCC2(CCCCO2)OC1`, the result was inactive.

For the compound `C[N+]12CCC(CC1)C(OC(=O)C(O)(c1ccccc1)c1ccccc1)C2` (stereo not given), the compound was called inactive. On the same count and under the same terms, the result for `C=CCOCC(O)CO` (stereo not given) reads “inactive”; that for `CC/C=C\CCOC(C)OCC` (stereo not given), “inactive”; that for `CC(C)(C)C(=O)c1ccccc1`, “inactive”.

`O=S(=O)(O)c1cc(O)c(O)c(S(=O)(=O)O)c1`: the call was inactive.

Take `CC(=O)C1CCCCC1=O` (stereo not given): the compound was called inactive. On the same count and under the same terms, the result for `c1ccc(CCc2ccccc2)cc1` reads “inactive”. The same measure, in the same setting: the result for `CCCCOCCOC(=O)CCCCCCCCC(=O)OCCOCCCC` reads “inactive”. On to `CCN[C@@H]1C[C@H](N)[C@@H](OC2OC(CN)=CCC2N)[C@H](O)[C@H]1O[C@H]1OC[C@](C)(O)[C@H](NC)[C@H]1O` (stereo not given in full), for which the activity change, negative = cytotoxicity was 1.48% [at 0.29 µM] (inactive).

As to `CCCOC(=O)CC`, the outcome was inactive. With `c1ccc(Cc2ccccc2)cc1`, the compound was called inactive.

On to `C=CCCC(=O)O`, for which the compound was classed as inactive. Same read-out and setting: the result for `CCOC(=O)CCC(=O)OCC` reads “inactive”; that for `C=CCCCCCCCCC(=O)OCC`, “inactive”.

Regarding `NC(N)=NCCN1CCCCCCC1`, the activity change, negative = cytotoxicity is 0.287% [at 0.29 µM] (inactive). Take `CCCCCCCCCC[N+](C)(C)[O-]`: the result was inactive. `CC(C)C1CCC(O)CC1` (stereo not given): the compound was classed as inactive.

With `COc1ccnc(CS(=O)c2nc3cc(OC(F)F)ccc3[nH]2)c1OC` (stereo not given), the call was inactive.

With `CCCCCCCC1CCCC1=O` (stereo not given), the outcome was inactive.

In the case of `O=C(O)c1cc(C(=O)O)cc(C(=O)O)c1`, the outcome was inactive. With `CCCCCCC1CCC(=O)O1` (stereo not given), the compound was classed as inactive. As to `NC(=O)N1c2ccccc2CC(=O)c2ccccc21`, the outcome was inactive. Consider `C=CN1CCCCCC1=O`, for which the compound was called inactive.

For `Nc1ccn([C@@H]2O[C@H](CO)[C@@H](O)C2O)c(=O)n1` (stereo not given in full), the compound was classed as inactive. Turning to `NC(=O)Cc1cccc2ccccc12`, the result was inactive. On the same count and under the same terms, the result for `CC(C)CC(C)(N)C#N` (stereo not given) reads “inactive”. Same read-out and setting: the result for `CCOCC(C)O` (stereo not given) reads “inactive”; that for `CCC1C(=O)OCC1Cc1cncn1C` (stereo not given), “inactive”; that for `CN1C(C)(C)CC(O)CC1(C)C`, “inactive”. Same read-out and setting: the same measure for `CC1=NN(c2cc(S(=O)(=O)O)ccc2Cl)C(=O)C1N=Nc1ccccc1` (stereo not given): “inactive”. As for `CC(CO)(CO)[N+](=O)[O-]`, the call was inactive. The same measure, in the same setting: the result for `C[C@@H]1CCC[C@H](C)N1` reads “inactive”; that for `CCCCc1nc(Cl)c(CO)n1Cc1ccc(-c2ccccc2-c2nn[nH]n2)cc1`, “inactive”; that for `Cc1onc(-c2c(Cl)cccc2Cl)c1C(=O)Cl`, “inactive”.

Turning to `CNC(=O)Nc1ccc(Cl)c(Cl)c1`, the call was inactive.

On to `O=S(=O)(O)c1cccc(S(=O)(=O)O)c1`, for which the call was inactive. For the compound `CO/N=C(\C(=O)N[C@@H]1C(=O)N2C(C(=O)O)=C(CSc3nc(=O)c(O)nn3C)CS[C@H]12)c1csc(N)n1`, the outcome was inactive. Same read-out and setting: the same measure for `Cc1ccc(-c2ncc(Cl)cc2-c2ccc(S(C)(=O)=O)cc2)cn1`: “inactive”; for `O=S(=O)(O)c1cccc2ccccc12`: “inactive”.
